Values without a mark were called inactive. Calls of active or inactive are those of the source. Calls follow the shape of the dose curve; as a rule, active = well fitted cell-killing curve with a large enough effect; inconclusive = small, poorly fitted or top-dose-only effect; inactive = flat fitted curve, though single readings scatter.
assay: Cell Viability - LYMP1-002 - Assay at 24 hr (AID 993); settings: LYMP1-002 lymphoblastoid cells viability; series mostly up to 92.2 µM; activity change, negative = cytotoxicity: at the top concentration
Text: NIH Chemical Genomics Center [NCGC]
NIH Molecular Libraries Screening Centers Network [MLSCN]
National Institutes of Environmental Health Sciences [NIEHS]
National Toxicology Program [NTP]
We have developed a 1536-well cell-based assay for quantitative high throughput screening (qHTS) against a number of cell lines to determine in vitro cytotoxicity of small molecules. This particular assay uses a human lymphoblastoid cell line (LYMP1-002) purchased from Coriell Institute for Medical Research.
NCGC Assay Protocol Summary:
The CellTiter-Glo luminescent cell viability assay (Promega) is a homogeneous method to measure the number of viable cells in culture. The end point readout of this assay is based on quantitation of intracellular ATP, an indicator of metabolic activity, using the luciferase reaction. Luciferase catalyzes the oxidation of beetle Luciferin to oxyluciferin and light in the presence of ATP. The luminescent signal is proportional to amount of ATP present.
Using the CellTiter-Glo luminescent cell viability assay, the amount of cellular ATP was measured in the lymphoblastoid cell line with complete culture medium following compound treatment for 24 hours. The assay was performed in opaque white Kalypsys 1536-well plates. In the screen, tetraoctylammonium bromide was used as positive control. Library compounds were measured for their ability to cause acute toxicity in the cell line, as reflected by a decrease in intracellular ATP levels, in a concentration-dependent manner. […] AC50 values were determined from concentration-response data modeled with the standard Hill equation.
qHTS protocol for CellTiter Glo lymphoblastoid cellular assay
[Step] [Parameter] [Value] [Description]
1. Reagent; 5 uL; 2500 lymphoblastoid cells/well
2. Time; 5 hr; 37 C incubation
4. Controls; 23 nL; Tetraoctylammonium bromide 6.4pM to 92 uM
5. Time; 24 hr; 37 C incubation
6. Reagent; 5 uL; CellTiter Glo reagent
7. Time; 30 min; Room Temperature
8. Detection; Luminescence; Viewlux plate reader
Keywords: cell viability, cytotoxicity, lymphoblastoid cell line, luminescence, NTPHTS, NTPHTS_NCGC, NIEHS, DSSTox, MLSMR, MLSCN, NIH Roadmap, qHTS, NCGC
% is scaled to controls: 0 for no effect and ±100 for the full control effect; potency is read from the fitted curve at half-maximal effect.

| Compound | activity change, negative = cytotoxicity | Potency |
| --- | --- | --- |
| c1ccc2ncccc2c1 | 0.771% | – |
| Nc1ccccc1O | -11% | – |
| CCCCCCCC/C=C\CCCCCCCC(=O)N(CCO)CCO | -10.7% | – |
| COc1ccc(C(=O)Nc2ccccc2)cc1[N+](=O)[O-] | -4.15% | – |
| C=CC(=O)CC | -0.682% | – |
| O=C=Nc1ccc(Cl)c(Cl)c1 | -27.2% | – |
| CC(C)(C)C(=O)C1C(=O)c2ccccc2C1=O | -22% | – |
| Oc1ccc2c(c1)OCO2 | 2.92% | – |
| CN(C)c1ccc(C(=N)c2ccc(N(C)C)cc2)cc1 | -27.7% | – |
| C[Si](C)(C)Cl | -2.57% | – |
| c1ccc(COCc2ccccc2)cc1 | 3.3% | – |
| Brc1cc(Oc2cc(Br)c(Br)c(Br)c2Br)c(Br)c(Br)c1Br | 3.04% | – |
| CC(=O)c1ccc(Cl)c(Cl)c1Cl | 0.668% | – |
| CN(C)c1ccc(Cc2ccc(N(C)C)cc2)cc1 | -11.1% | – |
| CCCCNCC | 0.993% | – |
| c1ccc(Nc2cccc3ccccc23)cc1 | 1.18% | – |
| CC(=O)OCc1ccc2c(c1)OCO2 | -19.6% | – |
| C=CC(C)(O)CCCC(C)CCCC(C)CCCC(C)C (stereo not given) | -7.2% | – |
| CCCCCCN | -12% | – |
| COc1ccc(C)cc1N | 0.664% | – |

| Compound | activity change, negative = cytotoxicity | Potency |
| --- | --- | --- |
| Cc1c(N)cccc1Cl | -6.46% | – |
| Clc1nc2ccccc2nc1Cl | -7.63% | – |
| Oc1ccc(O)c2c(O)cccc12 | -10.6% | – |
| Cc1cc(-c2ccc(N=Nc3cc(S(=O)(=O)O)c4ccccc4c3N)c(C)c2)ccc1N=Nc1cc(S(=O)(=O)O)c2ccccc2c1N | -25.3% | – |
| CCOC(=O)C1OC1c1ccccc1 (stereo not given) | -1.25% | – |
| Cc1ccc(S(N)(=O)=O)cc1 | 1.04% | – |
| O=CC(=O)c1ccccc1 | -12.9% | – |
| CCCC(=O)OC(=O)CCC | -3.94% | – |
| Brc1ccc(-c2ccccc2)cc1 | 7.14% | – |
| CC(CCC(=O)O)(c1ccc(O)cc1)c1ccc(O)cc1 | -0.533% | – |
| CCOc1ccc2nc(N)sc2c1 | -2.14% | – |
| CC1=C(/C=C/C(C)=C/C=C/C(C)=C/C=O)C(C)(C)CCC1 | – | 50.1 µM (active) |
| O=C(O)/C=C/c1ccc(/C=C/C(=O)O)cc1 | -0.242% | – |
| O=c1[nH]ncc2ccccc12 | -4.4% | – |
| CCC(Cl)CC(Cl)C(Cl)C(Cl)C(Cl)C(C)Cl (stereo not given) | -2.28% | – |
| O=C(OCC1CO1)C1CCCCC1C(=O)OCC1CO1 (stereo not given) | -24.7% | – |
| C=C1CC[C@H](O)C/C1=C/C=C1\CCC[C@]2(C)[C@@H]([C@H](C)CCCC(C)C)CC[C@@H]12 | – | 50.1 µM (active) |
| CC(/C=C/C=C(C)/C=C/C(=O)O)=C\C=C\C=C(C)\C=C\C=C(C)\C=C\C(=O)O | -5.48% | – |
| Cc1ccc(C(=O)O)cc1[N+](=O)[O-] | -0.779% | – |
| Nc1ccc(-c2ccc(N)c(O)c2)cc1O | -14.2% | – |

— PubChem BioAssay (NCATS)
